Records with an inconclusive call do not appear. A number with no mark means an inactive call. The source made the active and inactive calls. The call rests on the fitted dose curve. Non-standard residues stand in square brackets, D forms with d. Residues, ends and D or L forms follow the SMILES beside them. *: point of attachment. Sta = CC(C)C[C@H](N)[C@@H](O)CC(=O)O; Isovaleryl = CC(C)CC(=O)*
Assay: qHTS assay for small molecules that induce genotoxicity in human embryonic kidney cells expressing luciferase-tagged ATAD5 - cell viability (AID 651634); further: nearly all actives have a fitted effect of over 25% in size
Settings: HEK293T ATAD5-luc cells viability, CellTiter-Fluor, 15.5 h; series mostly up to 83.3 µM; activity, negative = cytotoxicity: at the top concentration
Outline: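 Cells (HEK293T, luciferase-tagged ATAD5) are seeded at 2,000 per well, dosed with compound or DMSO vehicle, and incubated 15.5 hr at 37C and 5% CO2. CellTiter-Fluor is added for 30 min before fluorescence is measured.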
With COc1cnc(NS(=O)(=O)c2ccc(N)cc2)nc1 the “activity, negative = cytotoxicity” value was 11.1% [at 39.1 µM]. In the case of CCCCCCCCOCCC#N, the “activity, negative = cytotoxicity” value is reported as 8.77%. In the case of NC[C@H]1O[C@H](O[C@H]2[C@H](O)[C@@H](O[C@H]3O[C@H](CO)[C@@H](O)[C@H](N)[C@H]3O)[C@H](N)C[C@@H]2N)[C@H](N)[C@@H](O)[C@@H]1O, the outcome is reported as “inactive”. In the case of C=CCOC(=O)CCCCCCCC, the “activity, negative = cytotoxicity” value is reported as 12.4% [at 95.3 µM]. With CC(C)(Sc1cc(C(C)(C)C)c(O)c(C(C)(C)C)c1)Sc1cc(C(C)(C)C)c(O)c(C(C)(C)C)c1 the “activity, negative = cytotoxicity” value was 11.5% [at 39.1 µM]. For CC(=O)c1c(C)cc(C(C)(C)C)cc1C, the “activity, negative = cytotoxicity” value was -10.3%. With Nc1cc(S(=O)(=O)O)ccc1O the “activity, negative = cytotoxicity” value was -16.7%. With O=C(O)Cc1ccccc1Oc1ccc(Cl)cc1Cl the “activity, negative = cytotoxicity” value was 13.8%. In the case of CCCCCCCCC1CO1 (centres undefined), the “activity, negative = cytotoxicity” value is reported as 13.6% [at 95.3 µM]. With N=C(N)N the “activity, negative = cytotoxicity” value was 13.1%. With COC(=O)c1ccc(C(=O)O)cc1 the “activity, negative = cytotoxicity” value was 14.6%. In the case of CC(C)CC(=O)N[C@H](C(=O)N[C@H](C(=O)N[C@@H](CC(C)C)[C@@H](O)CC(=O)N[C@@H](C)C(=O)N[C@@H](CC(C)C)[C@@H](O)CC(=O)O)C(C)C)C(C)C (Isovaleryl-VV[Sta]A[Sta]-OH), the “activity, negative = cytotoxicity” value is reported as 8.63%. In the case of Cc1ccc(O)c([N+](=O)[O-])c1, the “activity, negative = cytotoxicity” value is reported as 16.4% [at 95.3 µM]. For Cc1ccc(NC(N)=O)cc1, the “activity, negative = cytotoxicity” value was 16.9% [at 95.3 µM]. For CCOCCOCCOC(C)=O, the “activity, negative = cytotoxicity” value was -4.23% [at 95.3 µM]. In the case of CCCCCCCCCCCCCC(=O)OCC, the “activity, negative = cytotoxicity” value is reported as -11.3%. With C[C@@H]1CC[C@@]2(OC1)O[C@H]1C[C@H]3[C@@H]4CC[C@H]5C[C@@H](O)CC[C@]5(C)[C@H]4CC(=O)[C@]3(C)[C@H]1[C@@H]2C the “activity, negative = cytotoxicity” value was 11.9% [at 39.1 µM]. In the case of CC(=O)Nc1ccc(S(=O)(=O)Nc2cc(C)on2)cc1, the “activity, negative = cytotoxicity” value is reported as -11%. With C=CCn1cc[n+](C)c1 the “activity, negative = cytotoxicity” value was 3.9% [at 95.3 µM]. For CCCC[O][Al]([O]CCCC)[O]CCCC, the “activity, negative = cytotoxicity” value was 13.4%. For CCOC(=O)CC, the “activity, negative = cytotoxicity” value was -2.01%. With OCCC(F)(F)C(F)(F)C(F)(F)C(F)(F)C(F)(F)C(F)(F)F the “activity, negative = cytotoxicity” value was 16.2%. With C[n+]1ccccc1/C=N/O the “activity, negative = cytotoxicity” value was 3.34% [at 39.1 µM]. With c1coc(Cn2cccc2)c1 the “activity, negative = cytotoxicity” value was -11.4%. With CCCCC(CC)COC(=O)CC#N (centres undefined) the “activity, negative = cytotoxicity” value was 13.9%. With CC(C)c1cc(C(C)C)cc(C(C)C)c1 the “activity, negative = cytotoxicity” value was 19.7%. In the case of CCOC(=O)[C@H](CCc1ccccc1)N[C@H]1CS[C@H](c2cccs2)CN(CC(=O)O)C1=O, the “activity, negative = cytotoxicity” value is reported as 15.2%. In the case of COc1cc(OC)cc(OC)c1, the “activity, negative = cytotoxicity” value is reported as 11.5%. For O=C(O)COc1ccc2ccccc2c1, the “activity, negative = cytotoxicity” value was 5.7%. With Cc1cccc(N)n1 the “activity, negative = cytotoxicity” value was 15.6% [at 95.3 µM]. In the case of O=C(c1ccccc1)c1cccc(O)c1, the “activity, negative = cytotoxicity” value is reported as -2.5% [at 95.3 µM]. In the case of CCCCCCCC(=O)N(C)C, the “activity, negative = cytotoxicity” value is reported as 9.42%. For CC/C=C\CCOC(=O)c1ccccc1, the “activity, negative = cytotoxicity” value was -8.72%. With CCCOc1ccc(C(=O)OCCN(CC)CC)cc1N the “activity, negative = cytotoxicity” value was -8.61%.

From PubChem BioAssay (Tox21)
On the % scale 0 is the no-effect control and ±100 the full control effect.
